# DT40 TDP1 CPT: DT40-hTDP1 cell growth loss with CPT | chicken DT40 Tdp1-/-;hTDP1 cells + 20 nM CPT, ATP luminescence, 48 h | Potency, µM (doses to about 46.2 µM), for inactives: at the top dose activity change, negative = growth inhibition, actives largely listed as inhibitors | 420,000 tested, 12% active; further: potency means the concentration at half of the fitted maximal effect; nearly all actives have a fitted effect of over 55% in size
#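 Chicken DT40 Tdp1-/- cells stably complemented with human TDP1 were seeded at 400 cells/well in medium containing 20 nM camptothecin, exposed to pin-transferred compounds, and grown at 37 °C for at least 48 hr. Viability was read as ATP luminescence.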
# DT40 TDP1 no CPT: qHTS for Inhibitors of human tyrosyl-DNA phosphodiesterase 1 (TDP1): qHTS in cells in absence of CPT | 420,000 tested, 15% active | DT40 Tdp1-/- hTDP1 cells, no CPT, ATP luminescence, 48 h | AID 686978, 2013 | Potency, µM (doses to about 46.2 µM), inactives show at the highest dose activity change, negative = growth inhibition, actives largely listed as inhibitors; further: potency means the concentration at half of the fitted maximal effect; nearly all actives have a fitted effect of over 55% in size
#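 Compound effects on proliferation are scored in DT40 Tdp1-/-;hTDP1 cells in the absence of CPT. ATP levels (CellTiter-Glo luminescence) are recorded after a ≥48 hr, 37 °C incubation.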
# TDP1 inh: TDP1 (human) enzyme inhibition. 350,000 tested, 0.28% active. Q9NUW8. Potency, µM (titrated, usually from 130 µM), inactives show at the highest dose activity change, negative = inhibition, actives largely listed as inhibitors. recombinant TDP1, AlphaScreen DNA substrate cleavage. AID 485290; further: potency means the concentration at half of the fitted maximal effect; nearly all actives have a fitted effect of over 40% in size
#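 Signal: AlphaScreen proximity between streptavidin donor and anti-FITC acceptor beads on intact substrate. Reaction: Tdp1 1 nM, substrate 15 nM final, 5 min RT after 15 min compound preincubation.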
# CtBP-E1A inh: inhibitors of CtBP/E1A interaction. AlphaScreen GST-E1A/His-CtBP binding, 1536-well; stronger effect = lower value. AID 651724. activity change, % (no concentration beside the values). 340,000 tested, 0.49% active; in the data active means activity change below about -65%; inconclusive means mostly about -30% to -63%
#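 Protein mix (5X: 125 nM each GST-E1A, His-CtBP) was incubated with pinned compound 2 h at 37 deg C in dark, in 50 mM Tris pH 8.0 buffer with 300 mM NaCl. Glutathione donor and nickel acceptor beads followed; AlphaScreen signal read after 1 h.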
# IL1B secr inh: inflammasome signaling inhibition, IL-1 beta readout; THP-1 LPS/ATP IL-1B secretion, AlphaLISA, 16 h; stronger effect = lower value; 360,000 tested, 4.7% active; activity change, % at 57.5 µM; AID 743279; in the data active means activity change below about -50%; inconclusive means mostly about -30% to -49%
#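 Secreted IL-1B measured by AlphaLISA bead assay after 16 h compound exposure of THP-1 cells; compounds (final up to 57.5 uM) added 1 h before LPS (250 ng/mL) and ATP (1.25 mM) stimulation; lower signal means less secretion.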
# Six1-Eya2 inh: blocks human Six1 binding to Eya2; Q15475+O00167; AlphaScreen GST-Six1/His-Eya2 binding, biochemical; stronger effect = lower value; activity change, % (test concentration not listed); 360,000 tested, 0.56% active; AID 651725; in the data active means activity change below about -65%; inconclusive means mostly about -30% to -63%
#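 Compounds are tested against tagged Six1 and Eya2 proteins bridged by glutathione donor and nickel acceptor beads; after a one-hour incubation at 37 °C without light, AlphaScreen emission is recorded.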
# * marks the source's active call; other numbers are inactive results; ? = inconclusive; . = no result given; [ ] = another dose, or the depositor's remark. This is a sample that favours compounds with a hit; in the whole collection about 18% have one here. Unless noted, the call rests on the fitted dose curve; in most records, active means well fitted curve in the direction sought with a large enough effect; inconclusive means small, poorly fitted or top-dose-only effect, or another doubt; inactive means no such curve, though single readings can be large; an effect the other way counts as inactive or inconclusive. On the % scale 0 is the no-effect control and ±100 the full control effect.
SMILES,DT40 TDP1 CPT,DT40 TDP1 no CPT,TDP1 inh,CtBP-E1A inh,IL1B secr inh,Six1-Eya2 inh
CCCCc1ccc(NC(=O)Nc2cnccn2)cc1,15µM*,23µM*,2%,7,15,5
O=C(NCc1ccc(F)cc1)C(c1ccco1)N(C(=O)c1csnn1)c1ccccc1 (stereo not given),-25%,?,9%[0.0935 µM],7,-4,-1
Cc1cc(C)n2c(Nc3ccccc3)c(-c3ccccc3)nc2n1,16µM*,?,-2%,.,.,.
O=C(COC(=O)c1cc(-c2cccs2)nn1-c1ccccc1)Nc1cccc([N+](=O)[O-])c1,3%,-30%,-5%,-16,20,-19
Cc1ccccc1SCC(=O)Nc1cc(C(F)(F)F)ccc1N1CCOCC1,?,?,.,19,-70*,23
CN1CCN(c2nc(-c3ccccc3)nc(-c3ccc(F)cc3)c2C#N)CC1,?,?,0%,-2,-61*,1
Cc1cccc(Nc2cc(=O)[nH]c(=O)[nH]2)c1,-7%,-15%,3%,-1,9,11
COc1cc(/C=N/Nc2ccnc(=O)[nH]2)ccc1O,-12%,24%,.,-16,?,?
CCN(CC)C(=O)C1c2ccccc2Oc2ccccc21,?,?,5%,-4,-15,7
CC(C)c1ccc(S(=O)(=O)c2nnn3c2nc(NCc2cccs2)c2sccc23)cc1,7%,-23%,5%,.,.,.
Cc1cnc(C(=O)Nc2ccc(-n3cnnn3)cc2)cn1,18µM*,?,2%,0,9,11
COc1ccc(C(=O)/C=C/Nc2c(C)n(C)n(-c3ccccc3)c2=O)cc1OC,23µM*,16µM*,5%,-2,-11,-2
O=C(c1ccc(F)cc1)C1CCN(C(=O)c2ccccc2)CC1,-1%,?,.,-6,?,-2
Cc1cc(C(=O)CSc2ccc(F)cc2)cc(C)c1OC(=S)N(C)C,?,?,-2%,2,-21,13
Cc1ccccc1-n1ncc2c1CC(C)(C)CC2NC(=O)C1CCC1 (stereo not given),2%,-3%,2%,1,52,-6
CC(C)CN(C(=O)COC(=O)C12CC3CC(CC(C3)C1)C2)c1c(N)n(Cc2ccccc2)c(=O)[nH]c1=O,?,10µM*,6%,6,3,8
COc1ccc(CNc2ncnc3ccc(-c4cccc(NS(C)(=O)=O)c4)cc23)c(OC)c1,18µM*,15µM*,.,.,.,.
CC(=NNC(=S)N1CC2CCC(CC2)C1)c1cccc(C)n1,0.01µM*,0.021µM*,.,-16,-110*,-88*
CCc1ccc(S(=O)(=O)Nc2c(C)nn(C)c2C)cc1,11µM*,11µM*,0%,3,19,1
Cc1cc2oc(=O)sc2cc1NS(=O)(=O)c1cccc2cccnc12,?,-27%,10%,7,-69*,2
COc1cc(NC(=O)c2ccccc2)ccc1NC(=O)c1cc2ccccc2o1,?,?,2%[12.3 µM],4,59,1
CCC(C)NC(=O)c1cc(-c2cccc(OC)c2)on1 (stereo not given),17%,-23%,4%,.,.,.
CCCCOc1ccc(N(CC(=O)NCc2ccccc2)C(=O)c2csnn2)cc1,?,16µM*,2%[0.0935 µM],-4,-9,9
CCCNCC(=O)Nc1sc2c(c1C(=O)Nc1c(C)n(C)n(-c3ccccc3)c1=O)CCCC2,-11%,-21%,.,-4,-7,0
COC(=O)c1cc(C)sc1NC(=S)N1CCN(CCc2ccccc2)CC1,-20%,-30%,3%,1,-7,2
SMILES,DT40 TDP1 CPT,DT40 TDP1 no CPT,TDP1 inh,CtBP-E1A inh,IL1B secr inh,Six1-Eya2 inh
COc1ccc(CCN(C)C(=O)c2cccc(S(=O)(=O)N3CCN(c4ccc(F)cc4)CC3)c2)cc1OC,15µM*,16µM*,.,.,-21,-16
Cc1cc2c(cc1C)NC(CC(=O)Nc1cccc(C)c1C)C(=O)N2 (stereo not given),15µM*,16µM*,2%[12.3 µM],.,.,.
O=C(CCSc1nc(-c2ccc3c(c2)OCO3)cc(C(F)(F)F)n1)NCc1ccccc1,?,15µM*,1%,4,15,9
Cc1ccc(CNC(=O)c2ccc(N3CCC4(CC3)CC(c3ccccc3)=NO4)c([N+](=O)[O-])c2)cc1,?,?,.,-17,0,-23
O=C(Nc1ccc(Cl)cc1)Nc1cccnc1,16µM*,?,-10%,-1,-22,2
COc1ccc(-c2nc(N)nc(N)n2)c(O)c1,15µM*,16µM*,0%,-26,-24,-1
COc1ccccc1NC(=O)C1=C(C)NC(=O)NC1c1cccs1 (stereo not given),-1%,-7%,-3%,.,-1,21
COc1ccc(CN2CCN(Cc3nc4ccccc4s3)CC2CCO)c(C)c1C (stereo not given),?,15µM*,11%,0,?,-8
CC(/C=N/NC(=O)c1cc(-c2ccccc2)nc2ccccc12)=C\c1ccco1,2.3µM*,0.73µM*,9%,-6,-12,-17
COc1ccc(N2C(=O)C3CC=C(Cl)CC3C2=O)cc1 (stereo not given),0%,-1%,7%,-7,14,6
N#Cc1ccccc1S(=O)(=O)N1CCN(c2nc(-c3cccnc3)nc3ccccc23)CC1,?,?,1%,-2,-6,-9
O=C(CO/N=C/c1c(Cl)cccc1Cl)NNC(=O)c1ccc(Cl)cc1,2%,-9%,5%,-5,10,-3
C[n+]1ccc(/C=C/c2ccc3c(c2)OCO3)c2ccccc21,2%,-14%,.,.,.,.
COc1ccc(CNC(=O)Nc2ccc3c(c2)N(C)C(=O)c2ccccc2S3)cc1,?,21µM*,0%,.,.,.
Cc1cc(C)[n+]2[nH]c(N)c(N=Nc3ccccc3)c2n1,?,16µM*,7%,-30,-29,-26
